target: Misshapen-like kinase 1 (Homo sapiens) (UniProt Q8N4C8); settings: at 10 µM
Sequence (Q8N4C8 whole entry, looked up): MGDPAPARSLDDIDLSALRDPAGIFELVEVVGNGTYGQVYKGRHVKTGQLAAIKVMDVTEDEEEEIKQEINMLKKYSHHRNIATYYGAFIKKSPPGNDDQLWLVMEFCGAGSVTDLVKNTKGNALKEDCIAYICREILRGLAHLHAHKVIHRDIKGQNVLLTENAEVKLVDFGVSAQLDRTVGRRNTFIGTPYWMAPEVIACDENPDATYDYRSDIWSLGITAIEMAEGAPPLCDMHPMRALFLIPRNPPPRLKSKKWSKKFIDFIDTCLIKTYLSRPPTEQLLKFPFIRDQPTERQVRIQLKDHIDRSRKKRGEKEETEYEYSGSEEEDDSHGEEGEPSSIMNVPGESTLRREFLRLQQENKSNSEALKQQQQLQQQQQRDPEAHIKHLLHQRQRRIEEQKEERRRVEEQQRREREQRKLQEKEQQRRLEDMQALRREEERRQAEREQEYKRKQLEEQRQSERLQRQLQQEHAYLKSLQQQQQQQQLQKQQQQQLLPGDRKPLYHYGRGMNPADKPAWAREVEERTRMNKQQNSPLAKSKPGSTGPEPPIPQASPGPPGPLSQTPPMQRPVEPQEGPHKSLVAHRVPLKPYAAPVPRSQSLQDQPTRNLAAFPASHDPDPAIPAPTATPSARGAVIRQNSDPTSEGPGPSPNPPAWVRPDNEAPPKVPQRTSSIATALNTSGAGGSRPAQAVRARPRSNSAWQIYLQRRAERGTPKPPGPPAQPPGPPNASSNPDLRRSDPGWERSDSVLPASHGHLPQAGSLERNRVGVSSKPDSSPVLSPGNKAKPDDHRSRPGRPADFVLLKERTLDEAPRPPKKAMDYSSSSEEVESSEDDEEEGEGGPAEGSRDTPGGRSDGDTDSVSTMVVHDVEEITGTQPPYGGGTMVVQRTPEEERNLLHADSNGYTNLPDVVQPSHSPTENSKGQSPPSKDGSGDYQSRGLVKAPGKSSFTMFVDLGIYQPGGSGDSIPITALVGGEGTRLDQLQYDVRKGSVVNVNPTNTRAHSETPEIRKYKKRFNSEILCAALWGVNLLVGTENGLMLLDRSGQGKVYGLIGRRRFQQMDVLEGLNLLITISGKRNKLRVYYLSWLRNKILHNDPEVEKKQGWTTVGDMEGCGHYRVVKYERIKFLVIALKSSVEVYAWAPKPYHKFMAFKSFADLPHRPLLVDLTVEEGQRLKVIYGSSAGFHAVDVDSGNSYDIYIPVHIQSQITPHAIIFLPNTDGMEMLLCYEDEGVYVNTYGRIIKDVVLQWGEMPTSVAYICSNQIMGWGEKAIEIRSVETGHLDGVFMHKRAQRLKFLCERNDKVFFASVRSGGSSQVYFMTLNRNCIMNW

SMILES	residual activity [%]
C[S+]([O-])c1ccc(-c2nc(-c3ccc(F)cc3)c(-c3ccncc3)[nH]2)cc1 (stereo not given)	63
COC(=O)[C@@]1(O)C[C@H]2O[C@]1(C)n1c3ccccc3c3c4c(c5c6ccccc6n2c5c31)C(=O)NC4	1
COc1ccc2c(c1)/C(=C/c1cnc[nH]1)C(=O)N2	14
O=C1Nc2ccc3ncsc3c2/C1=C/c1c[nH]cn1	6
O=C1c2ccccc2-c2nc3nnnn3nc21	107
CCn1cnc2c(Nc3cccc(Cl)c3)nc(N[C@@H]3CCCC[C@@H]3N)nc21	80
COc1cc(OC)c(/C=C2\C(=O)Nc3ccccc32)c(OC)c1	50
COc1ccc2c(c[n+](C)c3c4cc5c(cc4ccc23)OCO5)c1OC	75
O=C1NC(=O)c2c1c1c3ccccc3n3c1c1c2c2ccccc2n1C1CCC3O1	71
N/C(=N\[N+](=O)[O-])N/N=C\c1ccc(-c2cccc([N+](=O)[O-])c2)o1	78
COc1cc2ncnc(Nc3ccc(OCc4ccccc4)cc3)c2cc1OC	71
O=c1[nH]c2ccccc2n1C1CCN(Cc2ccc(-c3nc4cc5[nH]cnc5cc4nc3-c3ccccc3)cc2)CC1	80
CC(C)(C)c1cc(C=C(C#N)C#N)cc(Br)c1O	113
c1cc(-c2cnn3cc(-c4ccc(OCCN5CCCCC5)cc4)cnc23)ccn1	13
O=[N+]([O-])/C=C/c1ccc2c(c1)OCO2	82

target: T1, Dual specificity mitogen-activated protein kinase kinase 6 (Homo sapiens) (UniProt P52564); settings: at 1 µM
T1 sequence (whole entry): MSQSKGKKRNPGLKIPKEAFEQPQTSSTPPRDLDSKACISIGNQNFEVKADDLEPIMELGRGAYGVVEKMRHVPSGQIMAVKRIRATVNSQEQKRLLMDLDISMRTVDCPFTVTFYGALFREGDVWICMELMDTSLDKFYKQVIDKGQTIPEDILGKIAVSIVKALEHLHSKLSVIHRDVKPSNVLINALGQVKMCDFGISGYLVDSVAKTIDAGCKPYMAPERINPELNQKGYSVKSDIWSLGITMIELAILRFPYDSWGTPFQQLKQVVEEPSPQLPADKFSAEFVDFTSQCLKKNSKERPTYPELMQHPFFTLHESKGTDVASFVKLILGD

SMILES	residual activity [%]
C[S+]([O-])c1ccc(-c2nc(-c3ccc(F)cc3)c(-c3ccncc3)[nH]2)cc1 (stereo not given)	43
O=C1Nc2ccc3ncsc3c2/C1=C/c1c[nH]cn1	-1
CCn1cnc2c(Nc3cccc(Cl)c3)nc(N[C@@H]3CCCC[C@@H]3N)nc21	99
COc1cc(OC)c(/C=C2\C(=O)Nc3ccccc32)c(OC)c1	105
CC(C)[C@H](CO)Nc1nc(Nc2cccc(Cl)c2)c2ncn(C(C)C)c2n1	97
O=C1NC(=O)c2c1c1c3ccccc3n3c1c1c2c2ccccc2n1C1CCC3O1	27
N/C(=N\[N+](=O)[O-])N/N=C\c1ccc(-c2cccc([N+](=O)[O-])c2)o1	88
COc1cc2ncnc(Nc3ccc(OCc4ccccc4)cc3)c2cc1OC	90
O=c1[nH]c2ccccc2n1C1CCN(Cc2ccc(-c3nc4cc5[nH]cnc5cc4nc3-c3ccccc3)cc2)CC1	80
O=[N+]([O-])/C=C/c1ccc2c(c1)OCO2	85
